Measured values from PubChem BioAssay AID602448 (National Center for Advancing Translational Sciences (NCATS), 2012).
Activity calls are given as the source filed them.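 How the source made its calls: active means max inhibition of at least 60%; inconclusive means max inhibition above 30% but below 60%; inactive means max inhibition of 30% or less.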

Target: Follicle-stimulating hormone receptor (Homo sapiens) (UniProt P23945)
Experiment: qHTS for antagonists of the Thyroid Stimulation Hormone Receptor: Hit Validation with Follickle Stimulating Hormone Receptor (FSHR)
Details: FSHR-expressing cells, cAMP HTRF, antagonist counterscreen; active compounds read high
Text: The thyroid-stimulating hormone receptor (TSHR) is a member of the 7 trans-membrane-spanning receptor (7TMR) family of cell surface receptors. TSHR-mediated hyperthyroidism is important in thyroid pathology. The development of small molecule antagonists of TSHR may lead to therapeutic approaches for TSHR-mediated hyperthyroidism caused by constitutively activating mutations or stimulating auto-antibodies associated with Graves' disease. Graves' disease is the leading cause of hyperthyroidism and is caused by autoantibodies that stimulate TSHR (TsAbs) causing thyroid growth and unregulated overproduction of thyroid hormones and existing treatments have liabilities (agranulocytosis). In addition, TSHRs are known to be expressed in multiple extrathyroidal tissues including bone, brain, kidney, testis, fat and cells of the immune system but the role of the TSHR in these tissues is not clear. Therefore, TSHR antagonists/inverse agonists could be used as probes of extrathyroidal TSHR function. Finally, TSHR inverse agonists, which are a subclass of antagonists that inhibit agonist-independent (or basal or constitutive) TSHR signaling, could be used to inhibit TSH-independent signaling in patients with recurrent or metastatic thyroid cancer who are receiving thyroid hormone to suppress TSH. […]

Follicle-stimulating hormone receptor (Homo sapiens), sequence (P23945 whole entry, looked up): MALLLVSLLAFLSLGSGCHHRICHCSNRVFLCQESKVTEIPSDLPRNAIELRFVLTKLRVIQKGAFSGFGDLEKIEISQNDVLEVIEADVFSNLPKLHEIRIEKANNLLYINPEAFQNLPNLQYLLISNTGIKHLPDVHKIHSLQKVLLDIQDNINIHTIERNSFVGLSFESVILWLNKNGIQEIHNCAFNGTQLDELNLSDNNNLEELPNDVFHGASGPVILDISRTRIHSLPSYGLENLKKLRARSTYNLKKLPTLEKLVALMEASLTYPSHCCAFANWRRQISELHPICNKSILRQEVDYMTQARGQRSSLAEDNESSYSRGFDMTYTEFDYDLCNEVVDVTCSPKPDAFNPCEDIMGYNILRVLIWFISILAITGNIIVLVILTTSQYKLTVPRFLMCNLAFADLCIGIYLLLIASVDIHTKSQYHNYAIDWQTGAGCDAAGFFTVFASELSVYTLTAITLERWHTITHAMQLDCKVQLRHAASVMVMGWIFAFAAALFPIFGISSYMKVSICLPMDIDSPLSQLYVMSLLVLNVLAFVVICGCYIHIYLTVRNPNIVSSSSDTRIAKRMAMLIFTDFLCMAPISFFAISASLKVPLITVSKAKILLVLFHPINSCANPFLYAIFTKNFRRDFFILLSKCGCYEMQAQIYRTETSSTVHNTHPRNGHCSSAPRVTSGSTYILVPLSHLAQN

In the case of `COC(=O)C1=C(c2ccc(-c3ccccc3)c(F)c2)C[C@@H]2CC[C@H]1N2C(=O)NCCOc1ccccc1`, the max inhibition is reported as 79.5% (active).
